Screening data as filed in PubChem.
Lamin A splicing – LMNA splicing modulation; HeLa LMNA splicing GFP/RFP minigene ratio, 48 h; Potency, µM (highest dose often 46.1 µM), for inactives: top-dose ratio change, negative = inhibition, hits mostly inhibitors; 200,000 tested, 0.01% active; AID 1487; active means well fitted inhibition curve with a large enough effect in the signal ratio, with a control signal flat, not every such curve was filed as active; inconclusive means small, poorly fitted or top-dose-only effect, or effect the other way, or a change in a side signal; the % refers to the signal ratio; further: potency means the concentration at half of the fitted maximal effect
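Read-out is the ratio of GFP to DsRed2 object intensity, acquired by 488 nm laser-scanning cytometry on HeLa lamin A-EGFP minigene reporter cells. Compound incubation 48 hrs at 37 °C in Opti-MEM with 2% FBS; DMSO 0.5% final.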
HPGD inh – blocks human HPGD enzyme activity; purified HPGD, NADH fluorescence kinetic, PGE2 substrate; Potency, µM, without a hit: at the highest dose activity change, negative = inhibition, actives largely listed as inhibitors; P15428; AID 894; 150,000 tested, 4.3% active; further: potency means the concentration at half of the fitted maximal effect
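NADH formation kinetics: reaction with 30 uM PGE2 and 1 mM NAD+ (final), 20 nM enzyme, Tris-HCl pH 8 with Tween 20, after 15 min compound preincubation at room temperature. Fluorescence change, last versus first of five reads.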
ALDH1A1 block – inhibitors of human aldehyde dehydrogenase 1A1. P00352. Purified ALDH1A1, NADH fluorescence, propionaldehyde substrate. 220,000 tested, 7.3% active. Potency, µM (top dose mostly 75.3 µM), for the others: top-dose activity, negative = inhibition, actives largely listed as inhibitors;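 further: potency means the concentration at half of the fitted maximal effect; plate controls were no enzyme wells and a reference inhibitor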
Target sequence (P00352 whole entry, looked up): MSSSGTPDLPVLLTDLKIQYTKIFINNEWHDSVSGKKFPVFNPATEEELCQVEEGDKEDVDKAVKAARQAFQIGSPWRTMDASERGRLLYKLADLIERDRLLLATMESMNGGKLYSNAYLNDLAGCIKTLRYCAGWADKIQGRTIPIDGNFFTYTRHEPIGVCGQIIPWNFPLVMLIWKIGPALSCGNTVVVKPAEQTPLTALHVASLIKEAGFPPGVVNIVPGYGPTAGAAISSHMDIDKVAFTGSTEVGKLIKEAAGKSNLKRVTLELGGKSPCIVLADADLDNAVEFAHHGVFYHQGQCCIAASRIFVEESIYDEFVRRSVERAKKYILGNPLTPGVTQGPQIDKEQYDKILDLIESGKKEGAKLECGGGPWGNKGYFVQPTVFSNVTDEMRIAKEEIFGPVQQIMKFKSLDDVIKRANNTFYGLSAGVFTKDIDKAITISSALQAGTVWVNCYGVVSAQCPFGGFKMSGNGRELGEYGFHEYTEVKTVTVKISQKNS
KinaseGlo FLuc – counter-screen: inhibitors of Kinase-Glo firefly luciferase; Kinase-Glo luciferase, ATP luminescence, 8 min; Potency, µM (doses to about 38.3 µM), for the others: top-dose activity change, negative = inhibition, actives largely listed as inhibitors; 200,000 tested, 0.28% active; active means well fitted inhibition curve with a large enough effect; inconclusive means small, poorly fitted or top-dose-only effect; further: potency means the concentration at half of the fitted maximal effect; nearly all actives have a fitted effect of over 60% in size
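Light output from Kinase-Glo luciferase with luciferin and 10 uM ATP in 50 mM imidazole pH 7.2, KCl, MgCl2, Tween 20, BSA; compound pin-delivered, 8-min ambient incubation, then luminescence read.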
PNC assembly inh – perinucleolar compartment assembly inhibition; activity change (PNC), negative = inhibition, % at 10 µM; PC3M PTB-GFP, PNC prevalence imaging, 16 h; stronger effect = lower value; 140,000 tested, 3.1% active; AID 2417;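 active means readout at or below -70, meaning at least 70% loss of cells showing the perinucleolar compartment, a nuclear body marking cancer cells; inconclusive means readout between -30 and a set limit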;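 further: plate controls were DMSO wells for no effect and camptothecin positive control wells for full effect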
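Compounds are pinned in duplicate onto adhered PC3M cells stably expressing GFP-tagged PTB and incubated 16 h at 37 C. Cells are then fixed, nuclei stained with Hoechst, and PNC-positive cells counted.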
An asterisk follows results filed as active; ? = inconclusive; . = not tested or not shown; [ ] = dose if it differs, or a comment. In the library only some 10% were active in any assay of this set; here they are far more common. Unless noted, the call rests on the fitted dose curve; in most records, active means well fitted inhibition curve with a large enough effect (not every such curve was filed as active); inconclusive means small, poorly fitted or top-dose-only effect, or another doubt; inactive means no such curve, though single readings can be large or run the other way. Unless noted, on the % scale 0 is the no-effect control and ±100 the full control effect.

SMILES	Lamin A splicing	HPGD inh	ALDH1A1 block	KinaseGlo FLuc	PNC assembly inh
CC1=C(C(=O)O)N2C(=O)[C@@H](NC(=O)[C@@H](N)c3ccc(O)cc3)[C@@H]2SC1	?	-18%	-11%[20.9 µM]	-1%[17.1 µM]	.
Cc1ccccc1NNC(N)=S	-3%[46 µM]	.	22µM*	-2%	.
CCOc1ccc2nc(NC(=O)c3cnccn3)sc2c1	1%	.	-14%	.	-11
CN(C)c1ccc(/C=N/n2c(-c3cccnc3)n[nH]c2=S)cc1	-22%[46 µM]	.	?	-1%	.
O=C(NCCCN1CCCC1=O)c1ccc2c(=O)n(Cc3ccco3)c(=S)[nH]c2c1	-4%	-4%	13µM*	0%	?
N#Cc1c(-c2ccccc2)nc(SCC(=O)NC2CCCCC2)[nH]c1=O	0%[46 µM]	.	-16%	3%	.
Clc1nnc(NN=C2CCCC2)c2ccccc12	?	-14%	2.8µM*	-4%	31
COCCn1c(SCC(=O)N2CCCc3ccccc32)nc2cccnc21	2%	-10%	3.2µM*	0%	?
CC(C)c1cc(-c2n[nH]c(=S)n2Cc2ccccc2)cs1	0%	?	2µM*	-4%	71
C[C@@H](C(=O)O)/C(=C/c1ccc2c(c1)OCO2)C(=O)O	.	-11%	6%[13.5 µM]	-7%[7.66 µM]	.
COc1ccc(NC(=O)Cc2cccs2)c(OC)c1	13%	-23%	6%	0%	?
CC(=O)Nc1cccc(NC(=O)c2cc3ccccc3o2)c1	-10%	-4%	-4%	-19%	-27
O=C(Nc1cccc(OC(F)(F)F)c1)c1ccc(Br)o1	?	25µM*	22µM*	-2%	-22
COC(=O)c1c(-c2ccccc2)csc1NC(=O)c1c(-c2ccccc2)noc1C	?	?	?	1%	-112*
Cn1cccc1C(=O)N1CCC2(CCN(C(=O)Nc3ccccc3)CC2)CC1	.	-8%	3%	0%	.
c1ccc(C(c2ccccc2)N2CC[C@@]3(CCCNC3)C2)cc1	.	-10%	?	-5%	.
Cc1ccc(C(=O)c2cc([N+](=O)[O-])ccc2N2CCCCC2)cc1	?	-9%	20µM*	-2%	-110*
N#Cc1ccc(NC(=O)N2CCC(c3nc4c(nnn4Cc4cccc(Cl)c4)c(=O)[nH]3)CC2)cc1	?	14µM*	-11%	1%	-24
O=C(Nc1ccccc1N1CCCCC1)c1ccco1	0%	-3%	2%	-3%	27
Nn1cnnc1SCC(=O)Nc1ccc(C2CCCCC2)cc1	5%	-23%	11µM*	-7%	18
Cn1ncc2c(Cl)ncnc21	.	-7%	3%[13.5 µM]	-5%[7.66 µM]	.
O=S(=O)(Cc1ccccc1)N1CCCC1	7%	-14%	3%	7%	-100*
Cc1[nH]c(=O)[nH]c(=O)c1Cc1cccc2ccccc12	.	.	10µM*	1%	.
CCOC(=O)C1=C(c2ccccc2)N=C2SCC(=O)N2C1c1ccc2c(c1)OCO2 (stereo not given)	15%	-18%	13µM*	0%	?
COc1ccc(OCc2ccc(-c3nc(C#N)c(NCc4ccc(F)cc4)o3)o2)cc1	16%[46 µM]	.	.	.	.
SMILES	Lamin A splicing	HPGD inh	ALDH1A1 block	KinaseGlo FLuc	PNC assembly inh
CCN1CCN(C(=O)CSc2cc(=O)n(CC)c3ccccc23)CC1	?	?	6%	-2%	52
Cc1sc(NC(=O)CSc2nnc(C)c(=O)[nH]2)c(C#N)c1C	0%	-17%	14µM*	-1%	13
N=c1scc(-c2ccccc2)n1/N=C/c1ccco1	-3%	-27%	22µM*	-8%	43
O=C(O)CCC(=O)N1CCN(c2cccc(Cl)c2)CC1	12%	-6%	28µM*	3%	0
O=C(CN1C(=O)c2cccnc2Sc2ccccc21)Nc1cc(F)ccc1F	-7%[46 µM]	.	.	.	.
COc1ccc(C)cc1NC(=O)N1CCN(c2nnc(C)c3c(C)n(-c4ccccc4)nc23)CC1	9%[46 µM]	.	.	.	.
CC(C)Nc1nc(SC(C)C(=O)Nc2ccccc2)nc(N(C)C)n1 (stereo not given)	-11%[46 µM]	.	-2%	1%	.
CN(/C=C/C(=C/C=[N+](C)c1ccccc1)OCCCS(=O)(=O)[O-])c1ccccc1	-2%[46 µM]	.	.	2%	.
CO[C@H]1COC(=O)[C@@H](C)COC(=O)[C@@H](COCc2ccccc2)NC(=O)C/C=C\[C@H]1C	.	.	5%[13.5 µM]	.	.
COc1ccccc1-c1ccc2ncnc(N(C)C)c2c1	?	14µM*	-8%	-4%	.
CCCNC(=O)C1CCC(Cn2c(=O)c3sccc3n(CC(=O)NCc3ccccc3)c2=O)CC1 (stereo not given)	-1%[46 µM]	.	.	.	.
Cc1ccc2[nH]c(C)cc(=S)c2c1	.	.	18µM*	-3%	.
COc1ccc(CN2C(=O)C(O)(CC(=O)c3c(C)n[nH]c3C)c3ccccc32)cc1OC (stereo not given)	-4%	-4%	3.5µM*	-2%	?
CSc1nc2sc3c(c2c(=O)n1C)CCC(C)C3 (stereo not given)	8%	-11%	25µM*	-5%	13
O=C(NC1CCCCC1)C(c1cccs1)N(C(=O)c1ccco1)c1ccc2c(c1)OCCO2 (stereo not given)	-3%	-9%	?	-1%	-100*
COc1cccc(NC(=O)CSC2=Nc3ccccc3C3=NC(CCC(=O)NCCc4ccccc4)C(=O)N23)c1 (stereo not given)	4%[46 µM]	.	.	.	.
CC(C)NC(=O)c1onc(CSc2ccc(C(C)C)cc2)c1C(=O)O	?	22µM*	?	6%	54
COc1cccc(-c2nc(-c3ccc4c(c3)NC(=O)CO4)cs2)c1	.	.	20µM*	-1%	.
CCc1nnc(NC(=O)CSc2nnc3ncccn23)s1	-6%	-27%	?	4%	-82*
CC(C(=O)OCC(=O)c1ccc([N+](=O)[O-])cc1)N1C(=O)C2C3CCC(C3)C2C1=O (stereo not given)	.	.	3.2µM*	2%	.
NC(=O)CN1C(=O)C(O)(CC(=O)c2ccccc2O)c2ccccc21 (stereo not given)	-14%	-15%	?	1%	-6
CCOC(=O)c1cc(-c2csc(Nc3c(C)cc(C)cc3C)n2)on1	.	.	14µM*	.	.
O=C(c1cnn2c(C(F)F)cc(-c3ccccc3)nc12)N1CCCc2ccccc21	14%	3%	20µM*	-3%	?
Cc1ccc(NC(=S)N/N=C/c2ccc([N+](=O)[O-])s2)cc1	?	?	11µM*	13%	35
COC(=O)CC1c2ccccc2C=C(/C=C/c2ccc3c(c2)OCO3)N1C(=O)OC (stereo not given)	?	?	?	-5%[7.66 µM]	.
SMILES	Lamin A splicing	HPGD inh	ALDH1A1 block	KinaseGlo FLuc	PNC assembly inh
CCc1ccc(C(C)NC(=O)Cn2cnc3c(=O)n(C)c(=O)n(C)c32)cc1 (stereo not given)	-14%	-11%	28µM*	-2%	-2
CN(C)S(=O)(=O)c1cccc(NC(=O)COC(=O)CCOc2ccccc2)c1	.	.	-5%	-1%	.
Cc1ccc(NC(=O)Cn2c(=S)[nH]c3ccccc32)cc1	.	.	10µM*	-1%	.
Cc1ccc(NC(=O)c2ccoc2C)cc1C	-1%	-13%	5%	10µM*	27
COc1cc(C(C2=C(O)CC(C)(C)CC2=O)C2C(=O)CC(C)(C)CC2=O)cc(OC)c1OC (stereo not given)	.	.	?	2%	.
O=C(NC1=NCCS1)C1COc2ccccc2O1 (stereo not given)	9%	-7%	-9%	7.9µM*	4
CC1=CS(=O)(=O)CC1Sc1nc(C)n[nH]1 (stereo not given)	-4%[46 µM]	.	12%	0%	.
